According to the supplement of paper PMC11732987, “Enantioselective OTUD7B fragment discovery through chemoproteomics screening and high-throughput optimisation” (Communications Chemistry, 2025):

Experiments:
Assay in all cases: log2 ratio of Biotin-Ahx-Ub-VS probe labelling (fragment/DMSO); higher = less target engagement (more negative = stronger competition), active = hit call of the paper (q ≤ 0.05, log2 ratio ≤ -1)
Details in all cases: compound concentration: 200 uM; treatment time: 3 h
USP34 = USP34 (UniProt Q70CQ2)
Sequence of USP34 (Q70CQ2 whole entry, the tested form may be a part): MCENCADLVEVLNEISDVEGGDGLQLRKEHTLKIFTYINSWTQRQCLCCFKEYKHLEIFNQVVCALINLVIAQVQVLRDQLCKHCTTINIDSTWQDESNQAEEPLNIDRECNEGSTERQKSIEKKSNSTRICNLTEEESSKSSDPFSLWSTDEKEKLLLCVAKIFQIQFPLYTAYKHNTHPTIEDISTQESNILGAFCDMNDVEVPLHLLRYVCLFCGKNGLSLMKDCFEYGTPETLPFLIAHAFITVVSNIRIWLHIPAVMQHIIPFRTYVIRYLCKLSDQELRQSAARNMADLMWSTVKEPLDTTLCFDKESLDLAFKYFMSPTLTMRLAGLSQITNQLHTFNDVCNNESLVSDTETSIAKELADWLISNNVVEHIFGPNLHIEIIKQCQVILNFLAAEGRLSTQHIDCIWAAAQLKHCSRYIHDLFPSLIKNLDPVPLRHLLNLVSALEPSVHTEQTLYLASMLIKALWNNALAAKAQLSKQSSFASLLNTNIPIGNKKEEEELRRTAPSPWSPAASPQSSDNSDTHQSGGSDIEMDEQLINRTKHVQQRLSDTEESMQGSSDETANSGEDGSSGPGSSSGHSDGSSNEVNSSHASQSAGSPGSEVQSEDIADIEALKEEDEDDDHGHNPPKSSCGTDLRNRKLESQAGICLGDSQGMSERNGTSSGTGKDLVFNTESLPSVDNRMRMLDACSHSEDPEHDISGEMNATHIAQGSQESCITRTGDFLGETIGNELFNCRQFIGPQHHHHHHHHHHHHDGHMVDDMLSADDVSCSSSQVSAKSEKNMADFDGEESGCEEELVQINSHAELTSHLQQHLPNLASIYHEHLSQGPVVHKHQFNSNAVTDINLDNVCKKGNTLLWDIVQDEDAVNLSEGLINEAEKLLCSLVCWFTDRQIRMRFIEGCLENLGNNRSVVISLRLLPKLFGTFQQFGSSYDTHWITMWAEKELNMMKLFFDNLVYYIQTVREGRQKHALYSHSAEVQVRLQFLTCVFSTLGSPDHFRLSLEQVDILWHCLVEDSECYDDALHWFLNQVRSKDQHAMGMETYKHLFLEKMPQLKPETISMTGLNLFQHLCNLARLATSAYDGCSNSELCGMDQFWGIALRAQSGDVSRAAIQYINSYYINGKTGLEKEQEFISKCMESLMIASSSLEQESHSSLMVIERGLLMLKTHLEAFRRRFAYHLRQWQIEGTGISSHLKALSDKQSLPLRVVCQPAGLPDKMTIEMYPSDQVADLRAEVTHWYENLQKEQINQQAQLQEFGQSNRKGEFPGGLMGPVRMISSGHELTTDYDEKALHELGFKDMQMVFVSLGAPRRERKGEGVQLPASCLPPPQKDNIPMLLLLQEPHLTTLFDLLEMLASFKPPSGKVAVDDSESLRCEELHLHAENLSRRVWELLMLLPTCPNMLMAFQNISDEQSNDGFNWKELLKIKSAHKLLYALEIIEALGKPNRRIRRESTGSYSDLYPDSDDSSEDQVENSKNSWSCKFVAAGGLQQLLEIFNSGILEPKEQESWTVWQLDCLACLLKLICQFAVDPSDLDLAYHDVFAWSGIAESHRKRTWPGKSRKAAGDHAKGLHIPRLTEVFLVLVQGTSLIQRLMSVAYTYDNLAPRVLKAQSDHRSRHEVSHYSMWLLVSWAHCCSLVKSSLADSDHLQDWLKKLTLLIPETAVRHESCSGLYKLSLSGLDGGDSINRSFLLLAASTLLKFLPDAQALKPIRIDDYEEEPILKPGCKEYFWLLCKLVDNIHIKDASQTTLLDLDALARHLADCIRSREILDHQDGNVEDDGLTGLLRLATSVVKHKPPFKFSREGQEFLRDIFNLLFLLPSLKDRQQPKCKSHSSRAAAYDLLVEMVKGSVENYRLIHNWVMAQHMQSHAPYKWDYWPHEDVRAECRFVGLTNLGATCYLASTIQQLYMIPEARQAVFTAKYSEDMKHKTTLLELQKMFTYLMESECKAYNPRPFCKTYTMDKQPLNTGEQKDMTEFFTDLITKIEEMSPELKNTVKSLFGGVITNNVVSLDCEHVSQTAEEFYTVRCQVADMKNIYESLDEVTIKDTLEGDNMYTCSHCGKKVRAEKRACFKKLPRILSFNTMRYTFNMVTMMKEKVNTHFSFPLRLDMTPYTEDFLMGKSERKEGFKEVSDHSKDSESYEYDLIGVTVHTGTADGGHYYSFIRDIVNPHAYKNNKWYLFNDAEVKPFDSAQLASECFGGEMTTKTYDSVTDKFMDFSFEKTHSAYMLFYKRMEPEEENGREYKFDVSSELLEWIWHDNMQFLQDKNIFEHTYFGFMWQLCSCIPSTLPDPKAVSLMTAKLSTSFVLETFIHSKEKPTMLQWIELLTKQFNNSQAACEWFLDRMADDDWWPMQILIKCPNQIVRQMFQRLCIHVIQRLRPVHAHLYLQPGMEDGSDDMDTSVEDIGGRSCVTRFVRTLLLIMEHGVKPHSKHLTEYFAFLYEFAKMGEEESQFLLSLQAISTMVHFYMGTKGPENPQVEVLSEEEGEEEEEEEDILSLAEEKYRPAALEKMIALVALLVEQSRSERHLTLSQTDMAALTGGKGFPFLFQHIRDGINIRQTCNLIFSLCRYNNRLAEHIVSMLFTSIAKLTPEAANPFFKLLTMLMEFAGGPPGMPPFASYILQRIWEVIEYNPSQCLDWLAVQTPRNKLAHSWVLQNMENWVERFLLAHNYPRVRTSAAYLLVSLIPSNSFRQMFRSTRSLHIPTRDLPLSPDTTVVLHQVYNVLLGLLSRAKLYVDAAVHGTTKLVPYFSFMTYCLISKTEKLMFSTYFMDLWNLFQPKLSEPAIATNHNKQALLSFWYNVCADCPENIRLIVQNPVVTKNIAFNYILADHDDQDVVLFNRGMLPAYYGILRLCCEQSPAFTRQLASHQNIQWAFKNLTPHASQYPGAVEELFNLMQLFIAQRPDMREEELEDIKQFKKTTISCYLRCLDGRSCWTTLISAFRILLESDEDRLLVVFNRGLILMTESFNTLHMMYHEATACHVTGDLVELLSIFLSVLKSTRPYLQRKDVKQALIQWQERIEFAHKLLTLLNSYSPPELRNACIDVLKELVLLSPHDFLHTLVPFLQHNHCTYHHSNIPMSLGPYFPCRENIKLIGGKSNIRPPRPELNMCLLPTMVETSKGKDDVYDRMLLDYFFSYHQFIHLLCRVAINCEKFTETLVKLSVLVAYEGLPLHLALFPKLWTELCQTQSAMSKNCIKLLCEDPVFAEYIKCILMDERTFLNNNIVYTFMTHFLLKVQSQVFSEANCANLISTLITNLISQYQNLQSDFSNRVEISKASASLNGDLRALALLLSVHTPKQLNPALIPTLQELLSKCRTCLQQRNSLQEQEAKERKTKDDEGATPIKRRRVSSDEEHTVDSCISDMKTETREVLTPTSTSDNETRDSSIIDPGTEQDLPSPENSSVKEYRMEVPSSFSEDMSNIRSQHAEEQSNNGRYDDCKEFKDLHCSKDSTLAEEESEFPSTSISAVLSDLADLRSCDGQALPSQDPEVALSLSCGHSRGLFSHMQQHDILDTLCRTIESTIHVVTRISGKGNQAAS
Outline: (§1)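 Each value is an average log2 ratio of fragment to vehicle, tested by unpaired t-test. The underlying Spectronaut label-free quantities were global-median-normalised, and only proteins with ≥2 unique peptides were included. Triplicate HEK293T lysate samples (495 µg) were exposed to fragment at 200 µM or vehicle for 3 h, then to Biotin-Ahx-Ub-VS at 0.5 µM final for 1 h, before NeutrAvidin enrichment of labelled DUBs, LysC and trypsin digestion, and diaPASEF LC-MS/MS.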

USP36 = target: T1, USP36 (UniProt Q9P275)
T1 sequence (whole entry): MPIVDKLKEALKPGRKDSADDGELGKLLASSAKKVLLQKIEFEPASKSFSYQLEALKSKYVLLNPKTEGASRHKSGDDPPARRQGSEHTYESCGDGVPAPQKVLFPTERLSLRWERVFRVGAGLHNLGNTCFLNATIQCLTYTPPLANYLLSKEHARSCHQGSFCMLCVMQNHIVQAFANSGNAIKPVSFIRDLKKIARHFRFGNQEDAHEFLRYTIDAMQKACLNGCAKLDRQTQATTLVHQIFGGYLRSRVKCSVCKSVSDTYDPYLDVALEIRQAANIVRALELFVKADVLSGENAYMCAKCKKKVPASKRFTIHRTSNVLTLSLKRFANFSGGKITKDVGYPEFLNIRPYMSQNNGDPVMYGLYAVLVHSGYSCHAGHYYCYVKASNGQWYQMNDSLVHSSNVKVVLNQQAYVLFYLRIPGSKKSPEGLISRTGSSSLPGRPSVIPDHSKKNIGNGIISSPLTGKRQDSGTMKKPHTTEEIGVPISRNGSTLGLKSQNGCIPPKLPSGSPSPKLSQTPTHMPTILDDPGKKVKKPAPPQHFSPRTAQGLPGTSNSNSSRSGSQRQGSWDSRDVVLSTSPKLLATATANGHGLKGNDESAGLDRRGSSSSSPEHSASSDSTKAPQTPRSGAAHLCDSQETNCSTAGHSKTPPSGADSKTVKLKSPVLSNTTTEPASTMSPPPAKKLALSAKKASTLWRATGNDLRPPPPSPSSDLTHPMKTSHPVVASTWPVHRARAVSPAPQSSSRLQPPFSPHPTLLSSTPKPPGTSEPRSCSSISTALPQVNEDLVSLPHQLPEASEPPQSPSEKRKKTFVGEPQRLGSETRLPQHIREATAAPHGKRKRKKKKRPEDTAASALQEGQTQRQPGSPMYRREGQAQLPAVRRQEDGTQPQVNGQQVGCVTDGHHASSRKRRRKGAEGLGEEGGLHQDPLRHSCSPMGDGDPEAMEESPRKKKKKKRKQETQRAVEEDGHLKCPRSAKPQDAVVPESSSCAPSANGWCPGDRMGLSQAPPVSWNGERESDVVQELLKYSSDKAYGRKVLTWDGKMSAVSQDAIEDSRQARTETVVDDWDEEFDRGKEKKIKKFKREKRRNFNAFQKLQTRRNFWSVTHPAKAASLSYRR
Outline: as §1

USP38 = target: T2, USP38 (UniProt Q8NB14)
T2 sequence (whole entry): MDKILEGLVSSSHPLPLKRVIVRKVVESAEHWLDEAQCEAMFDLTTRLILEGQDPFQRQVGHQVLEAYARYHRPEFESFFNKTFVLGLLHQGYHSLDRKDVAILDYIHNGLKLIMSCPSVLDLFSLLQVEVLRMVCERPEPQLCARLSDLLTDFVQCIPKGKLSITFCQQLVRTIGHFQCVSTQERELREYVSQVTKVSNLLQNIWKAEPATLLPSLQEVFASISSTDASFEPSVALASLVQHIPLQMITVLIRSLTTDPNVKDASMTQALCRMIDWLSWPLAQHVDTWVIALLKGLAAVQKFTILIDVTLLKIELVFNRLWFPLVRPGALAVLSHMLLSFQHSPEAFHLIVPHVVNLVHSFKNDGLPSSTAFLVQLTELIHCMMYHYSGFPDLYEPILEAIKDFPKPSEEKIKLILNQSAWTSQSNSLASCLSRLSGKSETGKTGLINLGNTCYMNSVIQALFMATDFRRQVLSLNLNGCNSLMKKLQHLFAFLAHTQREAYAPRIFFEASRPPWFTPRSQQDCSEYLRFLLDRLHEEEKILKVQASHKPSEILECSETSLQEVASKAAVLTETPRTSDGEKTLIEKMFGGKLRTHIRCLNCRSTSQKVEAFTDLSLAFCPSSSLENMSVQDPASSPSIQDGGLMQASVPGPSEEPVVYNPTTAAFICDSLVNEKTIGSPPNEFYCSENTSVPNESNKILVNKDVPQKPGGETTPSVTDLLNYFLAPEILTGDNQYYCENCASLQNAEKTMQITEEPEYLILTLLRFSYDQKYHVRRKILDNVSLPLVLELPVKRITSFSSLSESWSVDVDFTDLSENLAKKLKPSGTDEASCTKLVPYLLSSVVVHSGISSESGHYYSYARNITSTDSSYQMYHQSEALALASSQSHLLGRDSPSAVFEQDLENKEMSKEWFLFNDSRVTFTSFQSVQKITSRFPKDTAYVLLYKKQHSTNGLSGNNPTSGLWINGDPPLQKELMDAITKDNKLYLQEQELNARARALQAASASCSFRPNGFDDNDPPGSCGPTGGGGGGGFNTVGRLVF
Outline: as §1

USP39 = target: T3, USP39 (UniProt Q53GS9)
T3 sequence (whole entry): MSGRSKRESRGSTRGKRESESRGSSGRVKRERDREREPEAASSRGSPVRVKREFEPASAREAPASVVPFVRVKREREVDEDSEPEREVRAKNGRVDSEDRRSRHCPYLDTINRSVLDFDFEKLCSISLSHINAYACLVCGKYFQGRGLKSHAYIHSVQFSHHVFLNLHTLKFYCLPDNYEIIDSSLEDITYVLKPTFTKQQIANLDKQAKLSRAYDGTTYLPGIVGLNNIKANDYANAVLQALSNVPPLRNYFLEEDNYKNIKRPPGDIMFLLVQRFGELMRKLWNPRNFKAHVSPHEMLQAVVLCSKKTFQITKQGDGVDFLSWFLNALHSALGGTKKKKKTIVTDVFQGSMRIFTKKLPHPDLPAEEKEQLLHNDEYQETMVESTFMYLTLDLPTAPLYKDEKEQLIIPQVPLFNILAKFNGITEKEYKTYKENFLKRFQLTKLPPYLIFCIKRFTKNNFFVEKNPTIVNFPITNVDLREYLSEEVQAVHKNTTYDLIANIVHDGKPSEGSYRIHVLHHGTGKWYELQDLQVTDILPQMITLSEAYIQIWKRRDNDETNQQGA
Outline: as §1

USP4 = target: T4, USP4 (UniProt Q13107)
T4 sequence (whole entry): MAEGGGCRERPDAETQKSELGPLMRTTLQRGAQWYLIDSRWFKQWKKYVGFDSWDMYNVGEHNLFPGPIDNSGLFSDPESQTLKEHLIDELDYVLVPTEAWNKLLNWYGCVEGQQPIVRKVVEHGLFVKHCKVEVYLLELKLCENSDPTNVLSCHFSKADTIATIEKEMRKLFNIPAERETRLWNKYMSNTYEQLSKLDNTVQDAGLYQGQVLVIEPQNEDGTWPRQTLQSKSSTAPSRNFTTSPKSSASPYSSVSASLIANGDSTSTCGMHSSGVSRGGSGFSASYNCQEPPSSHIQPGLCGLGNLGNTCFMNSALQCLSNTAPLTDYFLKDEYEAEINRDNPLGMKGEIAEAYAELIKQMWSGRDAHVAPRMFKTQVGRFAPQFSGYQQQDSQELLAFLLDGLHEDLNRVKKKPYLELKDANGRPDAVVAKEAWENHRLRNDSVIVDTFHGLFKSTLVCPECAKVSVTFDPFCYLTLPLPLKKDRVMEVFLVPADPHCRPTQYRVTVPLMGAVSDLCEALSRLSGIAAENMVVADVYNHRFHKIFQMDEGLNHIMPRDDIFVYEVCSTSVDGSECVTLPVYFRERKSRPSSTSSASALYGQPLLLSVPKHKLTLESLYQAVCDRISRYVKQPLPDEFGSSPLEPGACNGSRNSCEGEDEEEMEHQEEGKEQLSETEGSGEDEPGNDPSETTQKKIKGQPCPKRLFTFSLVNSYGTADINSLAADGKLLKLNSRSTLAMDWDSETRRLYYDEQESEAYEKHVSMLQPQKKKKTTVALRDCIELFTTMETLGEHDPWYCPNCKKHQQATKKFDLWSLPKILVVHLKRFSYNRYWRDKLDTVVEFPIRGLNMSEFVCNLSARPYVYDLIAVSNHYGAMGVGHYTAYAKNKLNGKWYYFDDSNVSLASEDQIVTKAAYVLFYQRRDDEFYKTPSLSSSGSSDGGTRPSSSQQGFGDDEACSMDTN
Outline: as §1

Measured: log2 ratio of Biotin-Ahx-Ub-VS probe labelling

Cn1cc(CN(Cc2ccc(Cl)cc2)C(=O)CCl)cn1
inactive: USP34 -0.228 | USP36 0.253 | USP38 -0.245 | USP39 -0.193 | USP4 -0.316
